Records with an inconclusive call do not appear. The source made the active and inactive calls. Rule for the calls: active = hit-call score of the fitted dose curve at least 0.9, where 1 is the maximum; inconclusive = response in the unintended direction; inactive = score below 0.9.
Target: Estrogen receptor (Homo sapiens) (UniProt P03372)
Assay: ATG_ERa_TRANS: Attagene TRANS-FACTORIAL HepG2 Assay for human Estrogen Receptor alpha (ERa) (AID 2282970)
Details: HepG2 Attagene TRANS ERa GAL4 reporter, mRNA
Method: ATG_TRANS is a cell-based, multiplexed-readout assay that uses HepG2, a human liver cell line, with measurements taken at 24 hours after chemical dosing in a 24-well plate.ATG_ERa_TRANS is one of 30 assay component(s) measured or calculated from the ATG_TRANS assay. It is designed to make measurements of mRNA induction, a form of inducible reporter, as detected with fluorescence intensity signals by Reverse transcription polymerase chain reaction (RT-PCR) and Capillary electrophoresis technology.Data from the assay component ATG_ERa_TRANS was analyzed into 1 assay endpoint. This assay endpoint, ATG_ERa_TRANS, was analyzed in the positive analysis fitting direction relative to DMSO as the negative control and baseline of activity. Using a type of inducible reporter, measures of mRNA for gain-of-signal activity can be used to understand the reporter gene at the transcription factor-level as they relate to the gene ESR1. Furthermore, this assay endpoint can be referred to as a primary readout, because this assay has produced multiple assay endpoints where this one serves a reporter gene function. To generalize the intended target to other relatable targets, this assay endpoint is annotated to the nuclear receptor intended target family, where the subfamily is steroidal.
Human liver HepG2 cells are transiently transfected with multiple reporter transcription units (MRTUs) in 6-well plates using FuGene 6 reagent (Roche; 3 ml FuGene/1 mg DNA). The MRTU constructs are regulated by a cis-regulating element (promoter). […] A major difference between the CIS and TRANS system is that in CIS activities of endogenous TFs are measured, whereas the TRANS assay evaluates changes in activities of exogenous, chimeric NR-Gal4 proteins. […] At the end of 24 hour incubation, total RNA was isolated using TriZol reagent (Invitrogen). The isolated RNA is then reverse-transcribed using oligo(dT) primer and Mo-MLV reverse transcriptase (Invitrogen) with DNAse I (Ambion) treatment for 30 min. The one-tenth of the produced cDNA was amplified by PCR using Taq DNA polymerase (Invitrogen) and two reporter sequence-specific primers. The PCR products were fluorescently labeled by primer extension with 6-arboxyfluorescein (6-FAM) 5'-labeled reporter sequence-specific primer (2 min at 95 C, 20 s at 68 C and 10 min at 72 C) and these products were digested with 5U of HpaI (New England Biolabs) for 2h at 37 C. […] The raw capillary electrophoresis data was processed using Attagraph software (Attagene).

Chain of Estrogen receptor (Homo sapiens) (P03372 whole entry, looked up): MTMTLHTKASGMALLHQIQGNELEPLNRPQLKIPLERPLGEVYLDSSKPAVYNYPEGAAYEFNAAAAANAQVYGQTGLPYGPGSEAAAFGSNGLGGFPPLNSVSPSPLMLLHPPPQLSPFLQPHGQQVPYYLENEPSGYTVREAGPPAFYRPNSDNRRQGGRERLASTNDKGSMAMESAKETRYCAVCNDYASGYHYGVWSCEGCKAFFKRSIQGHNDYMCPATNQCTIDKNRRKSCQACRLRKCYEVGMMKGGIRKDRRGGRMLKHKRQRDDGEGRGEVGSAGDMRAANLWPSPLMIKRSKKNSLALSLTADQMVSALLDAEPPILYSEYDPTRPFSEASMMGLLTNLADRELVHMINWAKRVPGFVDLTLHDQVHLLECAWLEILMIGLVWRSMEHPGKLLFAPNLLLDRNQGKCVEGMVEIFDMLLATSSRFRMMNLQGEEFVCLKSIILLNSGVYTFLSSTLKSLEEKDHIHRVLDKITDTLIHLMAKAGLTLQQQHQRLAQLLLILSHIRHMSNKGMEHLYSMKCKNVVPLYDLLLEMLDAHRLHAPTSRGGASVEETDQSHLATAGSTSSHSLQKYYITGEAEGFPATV

Structure (SMILES)	outcome	AC50
FC(F)(F)C(F)(F)C(F)(F)C(F)(F)C(F)(F)C(F)(F)CCI	inactive	
NS(=O)(=O)c1cc2c(cc1Cl)NCNS2(=O)=O	inactive	
COc1ccc(C)cc1N	inactive	
C1CCC(SSC2CCCCC2)CC1		27.4 µM (active)
CCCCCCCCCCCCCCCCCC(=O)O		25.9 µM (active)
O=c1[nH]cc(F)c(=O)[nH]1		26.1 µM (active)
CC=Cc1ccc(O)c(OC)c1	inactive	
CCOC(=O)C(C)(C)Oc1ccc(Cl)cc1	inactive	
O=C(O)Cc1ccccc1Nc1c(Cl)cccc1Cl	inactive	
COc1cc(/C=C/C(=O)CC(=O)/C=C/c2ccc(O)c(OC)c2)ccc1O	inactive	
C=CCc1ccc(O)c(OC)c1		41.4 µM (active)
Oc1ccc2c(c1)OC[C@@H](N1CCC(O)(c3ccc(F)cc3)CC1)[C@H]2O		6.61 µM (active)
Cc1cccc([N+](=O)[O-])c1C		44.3 µM (active)
CCCc1cc(=O)[nH]c(=S)[nH]1		8.12 µM (active)
CCCCCCCC=O	inactive	
Cc1cc(NC(=O)C(=O)O)cc(C)c1Oc1ccc(O)c2c1CCC2	inactive	
COc1cccc2c1C(=O)c1c(O)c3c(c(O)c1C2=O)C[C@@](O)(C(=O)CO)C[C@@H]3O[C@H]1C[C@H](N)[C@H](O)[C@H](C)O1	inactive	
Cc1c(C(=O)O)c(O)cc2c1C(=O)c1c(O)c([C@@H]3O[C@H](CO)[C@@H](O)[C@H](O)[C@H]3O)c(O)c(O)c1C2=O	inactive	
Cc1ccc(C)c(O)c1C	inactive	
NCCO	inactive	

Structure (SMILES)	outcome	AC50
CCCCCCCCCCO	inactive	
CN1CCN(Cc2cc(-c3ccc4[nH]c(=O)oc4c3)co2)[C@@H](c2ccc(F)cc2)C1	inactive	
C[C@]12C=CC(=O)C=C1CC[C@@H]1[C@@H]2C(=O)C[C@@]2(C)[C@H]1CC[C@]2(O)C(=O)CO		58.3 µM (active)
CCCCCCCCCCCCCO		65.7 µM (active)
CCCCC(CC)COC(=O)CC(C(=O)OCC(CC)CCCC)S(=O)(=O)O (stereo not given)	inactive	
CC(=O)Oc1ccccc1C(=O)O	inactive	
CC(=O)OC/C=C(\C)CCC=C(C)C	inactive	
COC(=O)c1ccc(O)cc1		63.8 µM (active)
Cc1ccc(C)c(C)c1	inactive	
CNCc1cc(F)ccc1Oc1ccc(Cl)c(Cl)c1	inactive	
Nc1ccccc1N	inactive	
C[Si]1(C)O[Si](C)(C)O[Si](C)(C)O[Si](C)(C)O1		38.8 µM (active)
CCCCCCOCCO	inactive	
CCc1c(C(=O)NN2CCCCC2)nn(-c2ccc(Cl)cc2Cl)c1-c1ccc(Br)cc1	inactive	
COc1cc(C=O)ccc1O	inactive	
CN1CCCC1=O	inactive	
Cc1ccc(C(C)C)c(O)c1		46.1 µM (active)
Nc1ccc2c(c1)C(=O)c1ccccc1C2=O		13.6 µM (active)
COCCOC[C@H](CC1(C(=O)NC2CCC(C(=O)O)CC2)CCCC1)C(=O)Oc1ccc2c(c1)CCC2 (stereo not given in full)	inactive	
COCCOCCOC	inactive	

— PubChem BioAssay (EPA / NIEHS)
